This passage reports outcome and AC50 results from PubChem BioAssay (EPA / NIEHS).

Read-out in assay [1]: Thrombomodulin, THBD (gene 7056)
Put plainly: BSK_CASM3C_Thrombomodulin: BioMAP Diversity Plus: CASM3C Assay for Thrombomodulin Biomarker Activity (AID 2283051).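 Note: thrombomodulin protein level measured by ELISA 24 h after dosing.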 The note with it: primary human coronary artery smooth muscle cells; actives raise or lower the signal.

Read-out in assay [2]: Tissue Factor, F3 (gene 2152)
Kind of assay: BSK_CASM3C_TissueFactor: BioMAP Diversity Plus: CASM3C Assay for Tissue Factor Biomarker Activity (AID 2283052).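 Note: cell surface tissue factor protein level read by ELISA.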 The following applies: primary human coronary artery smooth muscle cells; actives raise or lower the signal.

Read-out in assay [3]: Interferon-gamma inducible Protein 10 (IP10), CXCL10 (gene 3627)
Put plainly: BSK_hDFCGF_IP10: BioMAP Diversity Plus: hDFCGF Assay for Interferon-gamma inducible Protein 10 (IP10) Biomarker Activity (AID 2283053). The note with it: primary human foreskin fibroblasts; actives raise or lower the signal. The method in brief:
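Primary foreskin fibroblasts, human; 24 h compound exposure; IP-10 by ELISA; bidirectional fit vs DMSO.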

Read-out in assay [4]: Urokinase-type plasminogen activator receptor (uPAR), PLAUR (gene 5329)
Put plainly: BSK_CASM3C_uPAR: BioMAP Diversity Plus: CASM3C Assay for Urokinase-type plasminogen activator receptor (uPAR) Biomarker Activity (AID 2283054).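 Note: cell-surface uPAR protein level quantified by ELISA.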 The following applies: primary human coronary artery smooth muscle cells; actives raise or lower the signal.

Read-out in assay [5]: Vascular cell adhesion molecule 1 (VCAM1), VCAM1 (gene 7412)
Kind of assay: BSK_CASM3C_VCAM1: BioMAP Diversity Plus: CASM3C Assay for Vascular cell adhesion molecule 1 (VCAM1) Biomarker Activity (AID 2283055).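 Note: VCAM-1 protein level quantified by ELISA on the cells.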 The note with it: primary human coronary artery smooth muscle cells; actives raise or lower the signal.

Read-out in assay [6]: Collagen III, COL3A1 (gene 1281)
Kind of assay: BSK_hDFCGF_CollagenIII: BioMAP Diversity Plus: hDFCGF Assay for Collagen III Biomarker Activity (AID 2283056). The following applies: primary human foreskin fibroblasts; actives raise or lower the signal. The method in brief:
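ELISA read-out of collagen III from human skin fibroblast cultures sampled 24 h post-dosing. Values were derived by bidirectional fitting relative to the DMSO vehicle control.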

Read-out in assay [7]: Epidermal growth factor receptor (EGFR), EGFR (gene 1956)
Kind of assay: BSK_hDFCGF_EGFR: BioMAP Diversity Plus: hDFCGF Assay for Epidermal growth factor receptor (EGFR) Biomarker Activity (AID 2283057). The note with it: primary human foreskin fibroblasts; actives raise or lower the signal. The method in brief:
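hDFCGF system, primary human foreskin fibroblasts; compound 24 h; EGFR measured by ELISA; DMSO = negative control/baseline; bidirectional fitting.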

Read-out in assay [8]: Interleukin-8 (IL8), CXCL8 (gene 3576)
Kind of assay: BSK_hDFCGF_IL8: BioMAP Diversity Plus: hDFCGF Assay for Interleukin-8 (IL8) Biomarker Activity (AID 2283058). The following applies: primary human foreskin fibroblasts; actives raise or lower the signal. The method in brief: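 Cells used are human skin primary fibroblasts. Chemical is added, cultures run 24 h, then IL-8 is quantified by ELISA, and gain or loss versus DMSO control is fitted in both directions.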

Assay [9] is described as follows: BSK_hDFCGF_Proliferation: Cell Proliferation Assessment in the BioMAP Diversity Plus: hDFCGF Assay (AID 2283059).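 Note: curves fitted for both rise and fall of signal versus DMSO baseline.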 The note with it: primary human foreskin fibroblasts. The method in brief:
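Sub-confluent human foreskin fibroblast cultures receive test chemical […]. Relative cell number is quantified by sulforhodamine B staining (0.1%, after 10% TCA fixation) at 560 nm, with bidirectional fitting referenced to DMSO.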

Read-out in assay [10]: Macrophage colony-stimulating factor (MCSF), CSF1 (gene 1435)
Put plainly: BSK_hDFCGF_MCSF: BioMAP Diversity Plus: hDFCGF Assay for Macrophage colony-stimulating factor (MCSF) Biomarker Activity (AID 2283060). The following applies: primary human foreskin fibroblasts; actives raise or lower the signal. In short, it runs like this:
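Primary human foreskin fibroblasts dosed with chemical; 24 h later, M-CSF quantified by ELISA; curves fitted in both directions vs DMSO negative control.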

The nature of assay [11]: BSK_hDFCGF_SRB: Viability Assessment in the BioMAP Diversity Plus: hDFCGF Assay (AID 2283061).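 Note: cells exposed to compound for 24 h before the read.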 The note with it: primary human foreskin fibroblasts. The method in brief: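 Readout is SRB absorbance at 560 nm, reflecting total protein in parallel cultures of human foreskin fibroblasts harvested 24 h after chemical dosing. Activity was fitted bidirectionally relative to DMSO.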

Read-out in assay [12]: TIMP metallopeptidase inhibitor 1 (TIMP1), TIMP1 (gene 7076)
Kind of assay: BSK_hDFCGF_TIMP1: BioMAP Diversity Plus: hDFCGF Assay for TIMP metallopeptidase inhibitor 1 (TIMP1) Biomarker Activity (AID 2283062). The note with it: primary human foreskin fibroblasts; actives raise or lower the signal. In short, it runs like this:
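Human skin fibroblasts (primary), hDFCGF system; compound exposure 24 h; TIMP-1 by ELISA; bidirectional fit vs DMSO negative control; overt cytotoxicity by SRB in parallel wells.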

Read-out in assay [13]: Monokine induced gamma interferon (MIG), CXCL9 (gene 4283)
Put plainly: BSK_hDFCGF_MIG: BioMAP Diversity Plus: hDFCGF Assay for Monokine induced gamma interferon (MIG) Biomarker Activity (AID 2283063). The following applies: primary human foreskin fibroblasts; actives raise or lower the signal. In short, it runs like this:
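Chemicals were added to primary human foreskin fibroblast cultures, which were sampled 24 h later. MIG levels were then quantified by ELISA and responses fitted in both directions relative to DMSO.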

Read-out in assay [14]: Vascular cell adhesion molecule 1 (VCAM1), VCAM1 (gene 7412)
Kind of assay: BSK_hDFCGF_VCAM1: BioMAP Diversity Plus: hDFCGF Assay for Vascular cell adhesion molecule 1 (VCAM1) Biomarker Activity (AID 2283065).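 For AC50: VCAM-1 protein level quantified by ELISA after 24 h chemical exposure.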 The following applies: primary human foreskin fibroblasts; actives raise or lower the signal. The method in brief:
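Human foreskin fibroblast primary cells, chemical exposure 24 h; VCAM-1 by ELISA; bidirectional fit, DMSO = negative control/baseline.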

Read-out in assay [15]: Plasminogen activator inhibitor-1 (PAI1), SERPINE1 (gene 5054)
Kind of assay: BSK_hDFCGF_PAI1: BioMAP Diversity Plus: hDFCGF Assay for Plasminogen activator inhibitor-1 (PAI1) Biomarker Activity (AID 2283066). The note with it: primary human foreskin fibroblasts; actives raise or lower the signal. In short, it runs like this:
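Primary dermal fibroblasts (human foreskin), hDFCGF system; compound 24 h; PAI-1 by ELISA; bidirectional fit vs DMSO control.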

Read-out in assay [16]: Intercellular Adhesion Molecule 1 (ICAM1), ICAM1 (gene 3383)
Kind of assay: BSK_KF3CT_ICAM1: BioMAP Diversity Plus: KF3CT Assay for Intercellular Adhesion Molecule 1 (ICAM1) Biomarker Activity (AID 2283067). The following applies: primary human keratinocytes with fibroblasts; actives raise or lower the signal. The method in brief:
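ICAM-1 levels are measured by ELISA 24 h after dosing a primary human co-culture of keratinocytes and foreskin fibroblasts. Activity in either direction is fitted relative to DMSO vehicle.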

Read-out in assay [17]: Interferon-gamma inducible Protein 10 (IP10), CXCL10 (gene 3627)
Kind of assay: BSK_KF3CT_IP10: BioMAP Diversity Plus: KF3CT Assay for Interferon-gamma inducible Protein 10 (IP10) Biomarker Activity (AID 2283068). The note with it: primary human keratinocytes with fibroblasts; actives raise or lower the signal. In short, it runs like this: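 ELISA read-out of IP-10 after 24 h chemical dosing of human skin primary co-culture (keratinocytes, foreskin fibroblasts). Gain or loss of signal relative to DMSO, bidirectional curve fit.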

Read-out in assay [18]: Interleukin-1 alpha (IL1a), IL1A (gene 3552)
Kind of assay: BSK_KF3CT_IL1a: BioMAP Diversity Plus: KF3CT Assay for Interleukin-1 alpha (IL1a) Biomarker Activity (AID 2283070). The following applies: primary human keratinocytes with fibroblasts; actives raise or lower the signal. The method in brief:
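Human keratinocyte plus foreskin fibroblast primary co-culture, sampled 24 h after chemical dosing. IL-1a measured by ELISA; responses fitted bidirectionally against DMSO baseline (negative control), so gain or loss of signal both count.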

Active and inactive are the calls of the source. Rule for the calls: active = hit-call score of the fitted dose curve at least 0.9, where 1 is the maximum; inactive = score below 0.9.

One may read the AC50 as the concentration at which the activity in the assay is half-maximal. With `CC(=O)O[C@]1(C(C)=O)CC[C@H]2[C@@H]3C[C@H](C)C4=CC(=O)CC[C@]4(C)[C@H]3CC[C@@]21C`, the result in [1], in assay [2], in assay [3], in assay [4], in [5] and in [6] was inactive. Besides, the outcome in [7], in [8], in [10], in [11], in assay [12] and in assay [13] was inactive. For the same molecule, the result in assay [14], in assay [15], in [16] and in [18] was inactive. Further, the AC50 was 0.0802 µM (active) in assay [9] and 2.55 µM (active) in [17].

As for `O=P(c1ccccc1)(c1ccccc1)c1ccccc1`, the outcome in [1], in assay [2], in assay [3], in [4], in [5] and in assay [6] was inactive. Further, the outcome in assay [7], in assay [8], in [9], in [10], in assay [11] and in assay [12] was inactive. The outcome in [13], in assay [14], in assay [15], in assay [16], in assay [17] and in assay [18] was inactive.

For the molecule `O=C1OC2(c3cc(Br)c(O)c(Br)c3Oc3c2cc(Br)c(O)c3Br)c2c(Cl)c(Cl)c(Cl)c(Cl)c21`, the result in assay [1], in assay [2] and in assay [4] was inactive. Moreover, the AC50 in assay [3] is 20.8 µM (active); in assay [5], 9.53 µM (active); in [6] it was 4.38 µM (active); in assay [7], 1.96 µM (active); in assay [8], 22 µM (active); in [9], 4.03 µM (active). Further, the AC50 is 1.56 µM (active) in [10]; 6.54 µM (active) in [11]; 11.5 µM (active) in assay [12]; 11.6 µM (active) in assay [13]; 4.38 µM (active) in assay [14]; 2.43 µM (active) in assay [15]. Moreover, the AC50 in assay [16] is 8.86 µM (active); in [17] it was 7.41 µM (active); in assay [18], 3.69 µM (active).

`CCCCC/C=C/C=C/C=O`: the outcome in assay [1] and in assay [7] was inactive. In addition, the half-maximal activity concentration (AC50) is 30.8 µM (active) in assay [2]; 14.5 µM (active) in assay [3]; 32.9 µM (active) in assay [4]; 20 µM (active) in assay [5]; 10.8 µM (active) in assay [6]; 30.1 µM (active) in assay [8]. Further, the half-maximal activity concentration (AC50) was 4.99 µM (active) in assay [9]; 10.7 µM (active) in assay [10]; 12.7 µM (active) in [11]; 12.7 µM (active) in assay [12]; 25.1 µM (active) in [13]; 6.87 µM (active) in [14]. The AC50 in assay [15] is 8.82 µM (active); in assay [16], 29.3 µM (active); in [17], 29.4 µM (active); in assay [18], 29.5 µM (active).

For `CCCCC(CC)COC(=O)/C=C\C(=O)OCC(CC)CCCC` (stereo not given), the outcome in [1], in assay [2], in assay [3], in [4], in assay [6] and in [7] was inactive. In addition, the outcome in assay [8], in [10], in assay [11], in [12], in [13] and in [14] was inactive. The result in assay [16], in [17] and in assay [18] was inactive. The figures for the concentration at half-maximal activity (AC50) in [5], in assay [9] and in assay [15] were 20 µM (active), 10.5 µM (active) and 7.23 µM (active), respectively.

As to `OC1OC[C@@H](O)[C@H](O)[C@H]1O` (stereo not given in full), the outcome in assay [1], in [2], in assay [3], in [4], in [5] and in [6] was inactive. Also, the result in assay [7], in assay [8], in assay [9], in [10], in assay [11] and in assay [12] was inactive. Also, the result in [13], in [14], in assay [15], in [16], in assay [17] and in assay [18] was inactive.

With `C=C(C)C(=O)O[C@H]1C[C@@H]2CC[C@@]1(C)C2(C)C`, in assay [1], the result was inactive. For the same molecule, the AC50 was 9.73 µM (active) in assay [2]; 35.2 µM (active) in assay [3]; 9.04 µM (active) in [4]; 12.1 µM (active) in [5]; 20 µM (active) in assay [6]; 29.4 µM (active) in [7]. For the same molecule, the AC50 is 35.3 µM (active) in [8]; 13.1 µM (active) in [9]; 28.4 µM (active) in [10]; 20 µM (active) in assay [12]; 34.8 µM (active) in assay [13]; 26.4 µM (active) in assay [14]. Further, the half-maximal activity concentration (AC50) in assay [15] is 12.8 µM (active); in assay [16], 28.8 µM (active); in assay [17], 16.9 µM (active); in assay [18] it was 20 µM (active).
